Calls of active or inactive are those of the source.
Columns and labels:
[1] = A549 cell viability effects, profiling panel, calcein-AM fluorescence, 48 h, basal (AID 1162); conditions: higher = more signal
[2] = adipocyte viability effects, profiling panel, cell-based, 3T3-L1 adipocytes, calcein-AM fluorescence, 48 h, basal (AID 1163); conditions: 3T3-L1 adipocytes viability, higher = more signal
[3] = HepG2 cell viability effects, profiling panel, calcein-AM fluorescence, 48 h, basal (AID 1164); conditions: higher = more signal
[4] = MM1S cell viability effects, profiling panel, calcein-AM fluorescence, 48 h, basal (AID 1165); conditions: higher = more signal;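 further: viability of MM1S multiple myeloma cells under basal unstimulated conditions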
[5] = basal RPMI8226 viability, no added stimulus, profiling panel, cell-based, calcein-AM fluorescence, 48 h, PK04 Diversity Set (AID 1166); conditions: RPMI8226 myeloma viability, higher = more signal;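 further: cells grown under basal conditions without added stimulus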
[6] = basal HepG2 mitochondrial membrane potential changes, profiling panel, cell-based, JC-1 fluorescence, 24 h, 100 nL compound (AID 1167); conditions: higher = more signal
[7] = basal 3T3-L1 adipocyte mitochondrial potential changes, profiling panel, cell-based, JC-1 fluorescence, 3T3-L1 adipocytes, 24 h, 100 nL compound (AID 1168); conditions: JC-1 mitochondrial fluorescence, higher = more signal, called active from +8 up or from −8 down
[8] = basal RPMI8226 mitochondrial membrane potential changes, profiling panel, cell-based, JC-1 fluorescence, 24 h, 100 nL compound (AID 1169); conditions: RPMI8226 myeloma, JC-1 mitochondrial potential fluorescence, higher = more signal
[9] = basal MM1S mitochondrial membrane potential changes, profiling panel, cell-based, JC-1 fluorescence, 24 h, 100 nL compound (AID 1170); conditions: higher = more signal
[10] = A549 lung cancer cell viability effects, profiling panel, resazurin fluorescence, 24 h, PK04 Diversity Set (AID 1171); conditions: higher = more signal, called active from +8 up or from −8 down
Further: test concentration not given here.

SMILES	z-score [1]	z-score [2]	z-score [3]	z-score [4]	z-score [5]	z-score [6]	z-score [7]	z-score [8]	z-score [9]	z-score [10]
C=C(COC)C(=O)CC[C@H](OC(C)=O)c1ccc(CO)o1	0.0053	0.972	-0.582	0.657	1.76	0.378	-0.587 (inactive)	-0.563	-0.434	0.642 (inactive)
CCOC(=O)C[C@H]1[C@H](OC(=O)c2ccccc2-c2ccccc2)[C@@H](NC(=O)CC(C)C)c2cc(OCCCO)ccc2N1C(=O)c1ccccc1	0.682	1.32	-0.177	-0.271	0.107	2.01	0.197 (inactive)	-0.986	-0.0327	1.65 (inactive)
COc1cccc(C)c1NC(=O)O[C@H]1[C@H](OC(=O)Nc2ccccc2)[C@@H](OC(=O)Nc2ccccc2)[C@@H](OC)O[C@@H]1CO	-1.86	0.861	-1.9	-2.59	-3.26	-0.702	1.17 (inactive)	-1.05	0.0418	-3.49 (inactive)
COCCCNC(=O)[C@@]1(Cc2ccccc2I)c2ccccc2C(=O)N(C2CCCCC2)[C@H]1c1ccc(CO)cc1	-0.126	0.2	-0.335	-0.339	-0.0802	1.29	-0.276 (inactive)	-0.794	-1.01	1.59 (inactive)
O=C(NCC(F)(F)F)[C@@H]1c2ccccc2C(=O)N(Cc2cc(C(F)(F)F)cc(C(F)(F)F)c2)[C@H]1c1ccc(CO)cc1	0.964	-0.0843	1.42	-0.202	1.07	1.95	1.36 (inactive)	0.801	-0.626	0.651 (inactive)
O=C1C2C=CC(C(O)C3CCCCC3)N(Nc3ccccc3F)C2C(=O)N1c1ccccc1 (stereo not given)	-0.112	0.1	-0.528	0.345	-0.925	-0.804	-0.865 (inactive)	-0.224	-0.433	-0.852 (inactive)
COCCOC(=O)N1C(=O)[C@@]2(c3cc(C#CCNC(N)=O)ccc31)[C@H](c1ccccc1OCCO)N1[C@H](c3ccccc3)[C@H](c3ccccc3)OC(=O)[C@H]1[C@@H]2C(=O)N1CCCCCCC1	-0.396	-0.0319	0.371	-1.22	0.56	-1.51	-1.3 (inactive)	-0.441	-0.911	0.519 (inactive)
C[N+](C)(C)CCCC[C@@H]1NC(=O)[C@H]2C[C@@H](C(=O)NCCCCCN)[C@@H](c3ccc(O)cc3)N2C1=O	2.02	0.727	-0.224	-1.68	-0.145	1.66	-0.359 (inactive)	0.144	-0.292	0.78 (inactive)
COc1ccc(CCNC(=O)[C@@]2(C)c3ccccc3C(=O)N(Cc3ccc(OC(F)(F)F)cc3)[C@H]2c2ccc(CO)cc2)cc1	0.109	0.965	-0.0665	-2.23	-2.3	2.56	0.434 (inactive)	-0.114	0.0946	2.43 (inactive)
COC(=O)C[C@H]1O[C@]2(C(=O)N(C)c3ccccc32)[C@@H](C)[C@@H]1[Si](C)(C)c1ccccc1	-0.843	1.01	-1.05	-0.344	-0.0598	-0.57	0.611 (inactive)	-0.0109	0.425	1.38 (inactive)
COC(=O)[C@@]1(Cc2ccc(F)cc2)[C@H]2c3cc(C(=O)N4CCCC4)n(CCSCCO)c3C[C@H]2CN1C(=O)c1ccccc1	-0.354	0.75	0.706	-1.58	-0.118	1.3	-1.3 (inactive)	-0.00907	-0.303	-0.294 (inactive)
O=C1O[C@@H](c2ccccc2)[C@@H](c2ccccc2)N2[C@@H](c3ccccc3OCCO)[C@]3(C(=O)Nc4ccc(C#CC5(O)CCCCCC5)cc43)[C@@H](C(=O)N3CCCCCCC3)[C@H]12	-1.66	1.48	-0.0161	-0.651	-2.59	-1.4	0.644 (inactive)	-0.96	-1.33	-0.64 (inactive)
O=C1O[C@H](c2ccccc2)[C@H](c2ccccc2)N2[C@H]1[C@@H](C(=O)O)[C@]1(C(=O)Nc3ccccc31)[C@H]2c1ccc(OCCO)cc1	-0.29	1.11	-0.119	0.338	-2.44	-0.706	0.254 (inactive)	-0.295	0.0484	0.683 (inactive)
O=C1C[C@@](C(=O)NCC(F)(F)F)(c2ccc([N+](=O)[O-])cc2)[C@@H](c2ccc(CO)cc2I)N1CC12CC3CC(CC(C3)C1)C2	-2.05	0.463	-5.2	-3.84	-4.03	-0.436	2.16 (inactive)	-0.9	-2.17	-3.86 (inactive)
O=C(NC1CC1)[C@@H]1c2ccccc2C(=O)N(C2CCCCC2)[C@H]1c1ccc(CO)cc1	1.35	-0.27	1.12	-0.856	-0.591	1.38	-0.724 (inactive)	0.512	-0.256	0.0989 (inactive)

From PubChem BioAssay
